Measured values reported in PubChem BioAssay AID1347056 (Sanford-Burnham Center for Chemical Genomics, 2019).
Values joined by “and” are separate entries in the source; they are usually repeats but may differ in a detail not shown here. Identical values can stand only once. Hit rate of the full screen: of about 360,000 compounds, about 3,600 (1%) were called active. This is one part of a sample in which actives are shown more often than they occur.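 How the source made its calls: active means compounds whose plate-normalised and pattern-corrected inhibition of the luciferase reporter signal at the single screening dose is 50% or more; inactive means the rest.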

Test: inhibitors of TROY-driven NF-kB signaling, primary screen, Q293 LMP1-TROYcd cells, NF-kB luciferase, uHTS (AID 1347056)
Conditions: Q293 LMP1-TROYcd NF-kB luciferase reporter, 4 h; at 10 µM; stronger effect = higher value

| SMILES | inhibition |
| --- | --- |
| CN(c1ccc2nc3ccccc3c(=O)n2n1)C1CCCCC1 | 90.3% (active) |
| CC(C)(C)c1ccc(Oc2ccc(N)cc2)cc1 | 86.2% (active) |
| C/C(=N\N(C)C)c1ccc(OCCOc2ccc([N+](=O)[O-])cc2)cc1 | -19.4% (inactive) |
| COc1ccc(-c2c(C)cc3oc(=O)cc(-c4ccccc4)c3c2C)cc1C=O | 50.3% (active) |
| Cc1cc(C(=O)COc2ccccc2Cl)c(C)n1C1CC1 | -42.6% (inactive) |
| C=CCn1c2c(c3ccccc31)CCC2 | -7.49% (inactive) |
| O=C(O)c1cc(S(=O)(=O)N(Cc2ccccc2)c2cccc(C(F)(F)F)c2)ccc1Cl | 3% (inactive) |
| N#CC1=C(N)Oc2cc(N)ccc2C1c1ccccc1 (configuration not stated) | 13.9% (inactive) |
| Cc1ccc(NC(=O)C2CCCN(S(=O)(=O)c3c(C)noc3C)C2)c(C)c1 (configuration not stated) | -7.46% (inactive) |
| COc1cccc2cc(C(=O)N3CCN(C(=O)c4ccccc4)CC3)c(=O)oc12 | -10% (inactive) |
| N#Cc1ccccc1NC(=O)COc1c(Br)cc(Br)c2cccnc12 | 4.34% (inactive) |
| CC(=O)N1CCN(S(=O)(=O)c2cccc(C(=O)NC3CCC(C)CC3)c2)CC1 (configuration not stated) | 5.64% (inactive) |
| CCN1C(=O)[C@@H]2[C@@H]3CN(S(=O)(=O)c4ccccc4C)[C@@H](c4ccc(Cl)cc4)[C@@H]3C(=O)C[C@@H]2C1=O | 14.4% (inactive) |
| COCCOC(=O)c1c(C)oc2cc(Br)c(OCC(N)=O)cc12 | 9.46% (inactive) |
| CCn1c(/C=C/c2ccc([N+](=O)[O-])o2)nc2ccccc2c1=O | 1.09% (inactive) |
| CCCCCCN1CCN(C2CN(Cc3cn(Cc4ccc(F)cc4)nn3)S(=O)(=O)C2)CC1 (configuration not stated) | 0.62% (inactive) |
| COc1cccc(-c2nn(-c3ccccc3)cc2/C=C(\C#N)C(=O)NCCCn2ccnc2)c1 | -24.5% (inactive) |
| COC(=O)c1cc2c(ccn2C)n1C | 0.05% (inactive) |
| O=c1oc2ccccc2cc1-c1cn(-c2ccccc2)c(=S)[nH]1 | 90.1% (active) |
| COc1cccc(N=c2oc3c(C)ncc(CO)c3cc2C(N)=O)c1 | -39.2% (inactive) |
| COc1ccc(CNc2nnnn2C)cc1 | -13.4% (inactive) |
| O=C(CN(c1ccc2c(c1)OCCO2)S(=O)(=O)c1ccccc1)Nc1ccc2c(c1)OCO2 | -3.48% (inactive) |
| CCN1CCN(C(=O)C2(NC(=O)Nc3cccc(F)c3)CCCCC2)CC1 | 7.69% (inactive) |

| SMILES | inhibition |
| --- | --- |
| CCOc1ccc(NC(=O)CCS(=O)(=O)c2ccc3c(c2)CCCN3C(=O)CC)cc1 | 21.6% (inactive) |
| C=CCc1c(C)nc2cc(-c3ccccc3)[nH]n2c1=O | -9.98% (inactive) |
| Clc1ccc(-c2cccc3nccn23)cc1 | -13.8% (inactive) |
| COCCNc1nc(NCc2ccc(NC(C)=O)cc2)c2sccc2n1 | 8.19% (inactive) |
| CCc1cccc(CC)c1NC(=S)NCc1ccc2[nH]c(C)cc2c1 | -11.8% (inactive) |
| Cc1cccc(OC(=O)c2sc3ncn(C)c(=O)c3c2C)c1 | -27.1% (inactive) |
| COc1ccc(C2C(C#N)=C(N)Oc3cc(N)ccc32)cc1OC (configuration not stated) | -32.5% (inactive) |
| Cc1nnc(SC(C(=O)Nc2cc(Cl)cc(Cl)c2)c2ccccc2)[nH]c1=O (configuration not stated) | 54.4% (active) |
| CC1(C)CC(N2CCN(C(c3ccccc3)c3ccccc3)CC2)=CC(=[N+]2CCCCC2)C1 | 58.6% (active) |
| COc1ccc(NC(=O)C2C3CCC(O3)C2C(=O)O)cc1OC (configuration not stated) | 8.24% (inactive) |
| COC(=O)CNS(=O)(=O)c1ccc(Cc2ccc(S(=O)(=O)NCC(=O)OC)cc2)cc1 | 13.7% (inactive) |
| CC1CC(C)CN(CCOc2cccc3ccccc23)C1 (configuration not stated) | 6.96% (inactive) |
| Cc1ccccc1NS(=O)(=O)CCCCC(Cl)(Cl)Cl | 5.02% (inactive) |
| c1ccc(CNc2ncnc3[nH]ncc23)cc1 | 12.9% (inactive) |
| CCOC(=O)CN(C)S(=O)(=O)c1ccc(-c2cc(C(=O)OC)sc2C(F)(F)F)cc1 | 87.2% (active) |
| CC(C)=CCCC1(C)C=Cc2c(ccc3c2[nH]c2cc(O)c(C)cc23)O1 (configuration not stated) | 56.8% (active) |
| CC(C)C(C)(C#N)NC(=O)CSc1nncn1-c1ccccc1 (configuration not stated) | -7.95% (inactive) |
| COc1cccc2[nH]c(C(=O)NCCc3ccccc3)cc12 | -24.7% (inactive) |
| CC1=CC(=NNS(=O)(=O)c2ccc([N+](=O)[O-])cc2)CC(C)(C)C1 | -0.66% (inactive) |
| O=C(Nc1ccc(Cl)cc1)/C(=C1\CCCN1)[N+](=O)[O-] | -75.7% (inactive) |
| O=C(Nc1cccnc1)c1ccc(Cl)cc1[N+](=O)[O-] | -20.1% (inactive) |
| C/C(=N\NC(=O)c1ccc(NS(=O)(=O)c2cccs2)cc1)c1ccc2ccccc2c1 | -29.3% (inactive) |
| O=C(NCC(=O)N1CCN(c2ccccc2F)CC1)c1cccs1 | -32.6% (inactive) |

| SMILES | inhibition |
| --- | --- |
| O=C(/C=C/c1ccc(Cl)c([N+](=O)[O-])c1)c1ccc(O)cc1 | 55.6% (active) |
| COc1ccccc1N=Cc1c(O)c2ccccc2oc1=O | 68.1% (active) |
| Cc1ccc2oc(=O)c3cnn(CC(=O)N4CCCCCC4)c3c2c1 | 6.16% (inactive) |
| Nc1nc(SCC(=O)Nc2cc(C(F)(F)F)ccc2Cl)[nH]c(=O)c1NC(=O)c1ccco1 | -8.07% (inactive) |
| CCN1CCCC1CNC(=O)c1cc2cc(OC)c(OC)cc2[nH]1 (configuration not stated) | -3.54% (inactive) |
| COc1cc([C@H](Cc2ccccc2)NC(C)=O)oc(=O)c1 | -27% (inactive) |
| c1ccc(-c2cc3c(NCC4COc5ccccc5O4)ncnc3s2)cc1 (configuration not stated) | 59.3% (active) |
| CC(C)c1cc(C(=O)O)on1 | -0.05% (inactive) |
| CC(C)c1ccc(NS(=O)(=O)c2cn(C)c(=O)n(C)c2=O)cc1 | -2.58% (inactive) |
| O=C(COC(=O)c1ccc(O)cc1O)c1ccc2c(c1)OCCO2 | 1.99% (inactive) |
| O=C(CCNC(=O)Cn1ccc2ccccc2c1=O)NCCC1=CCCCC1 | 7.75% (inactive) |
| Cc1noc(C)c1S(=O)(=O)N1CCCC(C(=O)Nc2nccs2)C1 (configuration not stated) | -32.5% (inactive) |
| CCC[C@H]1CCCC/C=C\CCCC(=O)OCCN1C(=O)OC(C)(C)C | 12.2% (inactive) |
| C=C(C)CNC(=O)c1ccc(OC2CCN(C(=O)COC)CC2)cc1 | -21.5% (inactive) |
| CC[C@H]1CN2CCc3cc(OC)c(OC)cc3[C@@H]2C[C@@H]1C[C@H]1NCCc2cc(OC)c(OC)cc21 | 86% (active) |
| COc1ccc(C2=NOC(C(=O)NCc3ccco3)C2)cc1OC (configuration not stated) | 14.5% (inactive) |
| CC(=O)C1=C(O)C(=O)N(c2ccc(Br)cc2)C1c1ccc([N+](=O)[O-])cc1 (configuration not stated) | -18.5% (inactive) |
| CCOC(=O)c1ccc(NC(=S)N2CCN(c3ccccn3)CC2)cc1 | -15.3% (inactive) |
| Cc1ccc(C)c(Cn2nnc3c(=O)[nH]c(C(=O)Nc4ccc(F)cc4)nc32)c1 | 30.7% (inactive) |
| CCSc1nsc(NC(=O)Nc2cccc(C(C)=O)c2)n1 | 67.1% (active) |
| CCCCC(=O)Nc1c2c(nn1-c1ccc([N+](=O)[O-])cc1)CS(=O)(=O)C2 | -5.93% (inactive) |
| CCCCCCCNc1nc(Cl)nc(NCCO)n1 | 4.41% (inactive) |
| CCOC(=O)c1cnc(SCc2nc(N)nc(Nc3ccc(OC)cc3)n2)nc1N | -4.61% (inactive) |

| SMILES | inhibition |
| --- | --- |
| COC(=O)c1ccccc1NC(=O)Cn1nc(C(F)(F)F)c2c1CCC2 | -27% (inactive) |
| Cc1cc(N)n(-c2ccc(S(=O)(=O)N3CCCC3)cc2[N+](=O)[O-])n1 | 1.51% (inactive) |
| COc1cc(C(=O)OCC(=O)N(CC(C)C)C2CCS(=O)(=O)C2)ccc1OCC(C)C (configuration not stated) | 6.44% (inactive) |
| N#Cc1c(NC(=O)CCCl)sc2c1CCCCC2 | -37% (inactive) |
| C[C@@H]1CC[C@]2(O[C@@H](CCO)C[C@H](O)[C@H]2O)O1 | 0.26% (inactive) |
| Cc1ccc(C(=O)O/N=C(\N)c2ccccn2)cc1Cl | 72.9% (active) |
| CC(=O)c1cc(NC(=O)c2ccccc2)c(=O)oc1/C=C/N(C)C | 7.35% (inactive) |
| C#C[C@]1(O)CC[C@H]2[C@@H]3CCC4=CC(=O)CC[C@@H]4[C@H]3CC[C@@]21CC | -7.9% (inactive) and -4.22% (inactive) |
| Cc1ccccc1CN(c1ccc(C(=O)NCC2CCCO2)cc1)S(C)(=O)=O (configuration not stated) | -8.79% (inactive) |
| CCCCN1Cc2c(nc3cc(-c4ccccc4)[nH]n3c2=O)C1=O | 6.47% (inactive) |
| O=S1(=O)CC(NCc2ccccc2)C(Nc2ccc(Cl)cc2)C1 (configuration not stated) | 57% (active) |
| Cc1ccc(S(=O)(=O)Oc2ccc(/C=N/NC(=O)c3c(Cl)cnn3C)cc2)cc1 | -1.06% (inactive) |
| CCOC(=O)Cn1c(O)c(N=NC(=O)CNC(=O)Cc2ccccc2)c2ccccc21 | -7.61% (inactive) |
| COc1cccc(-c2nnc(NC(=O)c3ccc(S(=O)(=O)N(CC(C)C)CC(C)C)cc3)o2)c1 | 12.8% (inactive) |
| N#CC(C(=O)c1ccc(S(=O)(=O)N2CCCCCC2)cc1)c1nc2ccccc2[nH]1 (configuration not stated) | 51.6% (active) |
| Cc1cccc(-n2ncc(Cl)c(Cl)c2=O)c1 | 72.5% (active) |
| CCCS(=O)(=O)NC(=O)C1(C)CCN(C(=O)c2sccc2C)C1 (configuration not stated) | -21% (inactive) |
| Cc1ccnc(NC(=O)c2ccc(Cl)c([N+](=O)[O-])c2)c1 | -25.6% (inactive) |
| Cc1cccc(-n2c(SCC(N)=O)nc3c(c2=O)C2(CCCCC2)Cc2ccccc2-3)c1 | 51% (active) |
| COc1c(C)cc(C(=O)C2CCCN(S(=O)(=O)c3c(C)noc3C)C2)cc1C (configuration not stated) | 50.3% (active) |
| CCOc1cccc2cc(C(=O)OCC(=O)Nc3c(C)cccc3CC)c(=O)oc12 | -77.6% (inactive) |
| COc1ccc(-c2nn(-c3ccccc3)cc2/C=C2/SC(=S)N(CCCC(=O)O)C2=O)c(C)c1 | 58% (active) |
| COc1ccc(Cl)cc1S(=O)(=O)Nc1cccc(C(=O)O)c1 | 1.76% (inactive) |
